# Measurements from PubChem BioAssay (Tox21).
# Several values for one entry are separate records, joined by “and”; a condition that tells them apart may be missing. Equal entries are not always repeated. Inconclusive results are not listed. A call without a number means that no potency is given here. Some compounds were tested as several samples or in several runs, with calls that do not always agree. Activity calls are given as the source filed them. Unless noted, the call rests on the fitted dose curve; in most records, active means well fitted curve in the direction sought with a large enough effect in the repeat runs; inconclusive means weak or mixed curves; inactive means no such curve, though single readings can be large; an effect the other way counts as inactive or inconclusive.
# How the values were obtained:
# [1] = qHTS assay to identify small molecule antagonists of the peroxisome proliferator-activated receptor delta (PPARd) signaling pathway - cell viability counter screen (AID 743213); further: nearly all actives have a fitted effect of over 50% in size; further: potency means the concentration at half of the fitted maximal effect
# How it was run: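 PPARd-bla HEK293H cells (3000/well) got compound plus 300 nM L165041 agonist for 17 h at 37 C. Viability in the same wells came from CellTiter-Glo luminescence after 30 min at room temperature.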
# [2] = target: Peroxisome proliferator-activated receptor delta (Homo sapiens) (UniProt Q03181); assay: qHTS assay to identify small molecule antagonists of the peroxisome proliferator-activated receptor delta (PPARd) signaling pathway (AID 743215; active means well fitted inhibition curve with a large enough effect in the signal ratio in the repeat runs, not every such curve was filed as active; the % refers to the signal ratio;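 further: cells stimulated with agonist L165041 at 300 nM final during compound exposure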; further: potency means the concentration at half of the fitted maximal effect)
# How it was run: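 Here, a reporter line (HEK293H, beta-lactamase under a UAS) measures PPARd signaling. Compounds are tested against agonist L165041 at 300 nM final concentration over 17 h at 37 C, with fluorescence read after substrate.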
# [3] = qHTS assay to identify small molecule agonists of the farnesoid-X-receptor (FXR) signaling pathway - cell viability counter screen (AID 743218); further: nearly all actives have a fitted effect of over 45% in size; further: potency means the concentration at half of the fitted maximal effect
# How it was run: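 Quantitative HTS counter screen measuring ATP-based viability via CellTiter-Glo luminescence in HEK 293T cells carrying a UAS-driven beta-lactamase reporter, after 16 h compound exposure at 37 C.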
# [4] = qHTS assay to identify small molecule antagonists of the farnesoid-X-receptor (FXR) signaling pathway - cell viability counter screen (AID 743221; active means well fitted cell-killing curve with a large enough effect in the repeat runs, not every such curve was filed as active; further: nearly all actives have a fitted effect of over 50% in size; further: potency means the concentration at half of the fitted maximal effect)
# How it was run: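 After a 5 h settling period, FXR-bla HEK 293T cells receive compound and chenodeoxycholic acid (50 uM final) and incubate 16 h at 37 C; CellTiter-Glo luminescence, read after 30 min at room temperature, reports cell viability.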
# [5] = qHTS assay to identify small molecule agonists of the vitamin D receptor (VDR) signaling pathway - cell viability counter screen (AID 743224); further: nearly all actives have a fitted effect of over 50% in size; further: potency means the concentration at half of the fitted maximal effect
# How it was run: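 CellTiter-Glo viability readout on VDR-bla cells, measured after 16 h of compound treatment at 37C in the same wells.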
# [6] = qHTS assay to identify small molecule antagonists of the vitamin D receptor (VDR) signaling pathway - cell viability counter screen (AID 743225); further: nearly all actives have a fitted effect of over 50% in size; further: potency means the concentration at half of the fitted maximal effect
# How it was run: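 Parallel cytotoxicity test: VDR-UAS-bla HEK 293T, 3 nM (final) 1-alpha,25-dihydroxyvitamin D3 with test compound, 16 h, 37C. Endpoint is CellTiter-Glo luminescence in the same wells.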
# [7] = qHTS assay to identify small molecule agonists of the endoplasmic reticulum stress response signaling pathway - cell viability counter screen (AID 1159517; calls by dose curve; further: nearly all actives have a fitted effect of over 50% in size; further: potency means the concentration at half of the fitted maximal effect)
# How it was run: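 Cpd-treated ESRE-bla HeLa (5 hr, 37 C) → LiveBLAzer 2 hr RT → CellTiter-Glo 30 min RT → luminescence.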
# [8] = qHTS assay to identify small molecule antagonists of the retinoid-related orphan receptor gamma (ROR-gamma) signaling pathway - cell viability counter screen (AID 1159520); further: nearly all actives have a fitted effect of over 50% in size; further: potency means the concentration at half of the fitted maximal effect
# How it was run: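 Tet-on ROR gamma CHO cells (1,000/well) were plated 4 hr, given compounds in DMSO for 2 hr at 37 C, then induced with 1 uM final doxycycline for 16 hr. Viability was read as ATP by CellTiter-Glo luminescence after 30 min.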
# [9] = qHTS assay to identify small molecule agonists of the AP-1 signaling pathway - cell viability counter screen (AID 1159525; calls by dose curve; further: nearly all actives have a fitted effect of over 55% in size; further: potency means the concentration at half of the fitted maximal effect)
# How it was run: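 Each titration point was normalised to DMSO and tetra n-octyl ammonium bromide controls. The read was Cell Titer Glo luminescence after 30 min at RT, following 5 h compound exposure of ME-180 AP-1-bla cells at 37 °C.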
# [10] = qHTS assay to identify small molecule agonists of the RXR signaling pathway - cell viability counter screen (AID 1159529); further: nearly all actives have a fitted effect of over 50% in size; further: potency means the concentration at half of the fitted maximal effect
# How it was run: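 In this parallel viability measure, GeneBLAzer RXR-alpha HEK 293T cells (2% charcoal-stripped FBS) were given a 5 hr preincubation, treated with compounds 16 hr at 37 C, and read by CellTiter-Glo luminescence.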
# [11] = qHTS assay to identify small molecule antagonists of the retinoid acid receptor (RAR) signaling pathway - cell viability counter screen (AID 1159551); further: nearly all actives have a fitted effect of over 35% in size
# How it was run: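 In this counter screen, the RARE-luciferase line C3RL4 was exposed for 6 h at 37 C and 5% CO2 to compounds with retinol at 1 uM final. Cellular ATP, read by luminescence, served as the viability measure.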
# [12] = target: Bile acid receptor (Homo sapiens) (UniProt Q96RI1); assay: qHTS assay to identify small molecule agonists of the farnesoid-X-receptor (FXR) signaling pathway (AID 743220; active means well fitted activation curve with a large enough effect in the signal ratio in the repeat runs, not every such curve was filed as active; the % refers to the signal ratio)
# How it was run: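 FXR-UAS-bla HEK 293T cells carrying a UAS-driven beta-lactamase reporter were plated for 5 h at 37C/5% CO2, then exposed to DMSO-dissolved Tox21 10K compounds for 16 h at 37C. A LiveBLAzer B/G FRET substrate was loaded for 2 h at room temperature before fluorescence reading.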
# [13] = target: Vitamin D3 receptor (Homo sapiens) (UniProt P11473); assay: qHTS assay to identify small molecule agonists of the vitamin D receptor (VDR) signaling pathway (AID 743222; calls by dose curve)
# How it was run: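 Tox21 cell reporter format: VDR-bla line, 16 h compound exposure in 5% CO2 at 37C, then fluorescence intensity after 2 h with LiveBLAzer B/G FRET substrate.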
# [14] = target: Vitamin D3 receptor (Homo sapiens) (UniProt P11473); assay: qHTS assay to identify small molecule antagonists of the vitamin D receptor (VDR) signaling pathway (AID 743223; active means well fitted inhibition curve with a large enough effect in the signal ratio in the repeat runs, not every such curve was filed as active; the % refers to the signal ratio)
# How it was run: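 Reporter line VDR-bla; stimulus 1alpha,25-(OH)2 vitamin D3, 3 nM final; compound co-addition, 16 h 37C/5% CO2; LiveBLAzer B/G substrate 2 h RT; fluorescence intensity.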
# [15] = target: Nuclear receptor ROR-gamma (Homo sapiens) (UniProt P51449); assay: qHTS assay to identify small molecule antagonists of the retinoid-related orphan receptor gamma (ROR-gamma) signaling pathway (AID 1159521; further: nearly all actives have a fitted effect of over 50% in size; further: potency means the concentration at half of the fitted maximal effect)
# How it was run: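 Decreased RORE-driven luciferase luminescence indicates antagonism. Tet-on RORγ CHO cells received compound, then 1 uM final doxycycline 2 h later; signal read after 16 h incubation.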
# [16] = target: Peroxisome proliferator-activated receptor delta (Homo sapiens) (UniProt Q03181); assay: qHTS assay to identify small molecule agonists of the peroxisome proliferator-activated receptor delta (PPARd) signaling pathway (AID 743212; calls by dose curve)
# How it was run: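 Cells expressing a UAS-driven beta-lactamase reporter (PPARd-bla HEK293H) were given test compounds after a 5 h settle and kept at 37 C. Reporter activity was then measured as FRET fluorescence using LiveBLAzer B/G substrate.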
# [17] = target: Retinoic acid receptor RXR-alpha (Homo sapiens) (UniProt P19793); assay: qHTS assay to identify small molecule agonists of the RXR signaling pathway (AID 1159527; calls by dose curve; further: nearly all actives have a fitted effect of over 35% in size)
# How it was run: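 16 hr incubation of compound-treated RXR-alpha-UAS-bla HEK 293T cells (2% charcoal-stripped FBS, 37 C) preceded a 2 hr room-temperature LiveBLAzer FRET substrate step and blue/green fluorescence measurement.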
# [18] = qHTS assay to identify small molecule agonists of the AP-1 signaling pathway (AID 1159526; calls by dose curve)
# [19] = target: Bile acid receptor (Homo sapiens) (UniProt Q96RI1); assay: qHTS assay to identify small molecule antagonists of the farnesoid-X-receptor (FXR) signaling pathway (AID 743217; active means well fitted inhibition curve with a large enough effect in the signal ratio in the repeat runs, not every such curve was filed as active; the % refers to the signal ratio; further: potency means the concentration at half of the fitted maximal effect)
# How it was run: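 Test compounds are pin-transferred onto FXR-bla HEK 293T cells, then chenodeoxycholic acid is added at 50 uM final. After 16 h at 37 °C, LiveBLAzer B/G substrate is applied for 2 h at room temperature and fluorescence read.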
# Peroxisome proliferator-activated receptor delta (Homo sapiens), sequence (Q03181 whole entry, looked up): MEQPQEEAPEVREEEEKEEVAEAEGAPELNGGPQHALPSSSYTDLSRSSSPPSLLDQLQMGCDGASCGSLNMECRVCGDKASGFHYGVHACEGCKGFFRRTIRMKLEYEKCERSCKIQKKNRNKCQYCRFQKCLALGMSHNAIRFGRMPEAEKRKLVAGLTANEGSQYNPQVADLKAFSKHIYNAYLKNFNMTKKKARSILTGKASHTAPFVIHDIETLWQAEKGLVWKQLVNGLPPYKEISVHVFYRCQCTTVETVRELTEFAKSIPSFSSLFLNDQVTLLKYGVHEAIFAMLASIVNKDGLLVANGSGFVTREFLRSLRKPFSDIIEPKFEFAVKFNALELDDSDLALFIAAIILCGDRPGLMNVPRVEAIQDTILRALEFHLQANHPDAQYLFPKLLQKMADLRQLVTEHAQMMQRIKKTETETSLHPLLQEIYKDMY
# Vitamin D3 receptor (Homo sapiens), sequence (P11473 whole entry, looked up): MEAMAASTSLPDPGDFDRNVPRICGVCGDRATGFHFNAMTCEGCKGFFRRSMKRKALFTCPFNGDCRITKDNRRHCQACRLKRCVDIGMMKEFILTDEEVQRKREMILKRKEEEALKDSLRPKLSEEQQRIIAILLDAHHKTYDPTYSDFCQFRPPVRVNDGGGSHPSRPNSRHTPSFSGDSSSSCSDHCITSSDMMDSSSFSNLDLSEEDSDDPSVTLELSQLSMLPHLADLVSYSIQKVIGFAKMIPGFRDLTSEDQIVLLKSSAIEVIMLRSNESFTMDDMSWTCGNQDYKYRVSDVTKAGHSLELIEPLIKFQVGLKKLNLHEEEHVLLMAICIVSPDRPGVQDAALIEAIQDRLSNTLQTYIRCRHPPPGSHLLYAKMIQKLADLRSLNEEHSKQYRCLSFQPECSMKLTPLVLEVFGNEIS
# Retinoic acid receptor RXR-alpha (Homo sapiens), sequence (P19793 whole entry, looked up): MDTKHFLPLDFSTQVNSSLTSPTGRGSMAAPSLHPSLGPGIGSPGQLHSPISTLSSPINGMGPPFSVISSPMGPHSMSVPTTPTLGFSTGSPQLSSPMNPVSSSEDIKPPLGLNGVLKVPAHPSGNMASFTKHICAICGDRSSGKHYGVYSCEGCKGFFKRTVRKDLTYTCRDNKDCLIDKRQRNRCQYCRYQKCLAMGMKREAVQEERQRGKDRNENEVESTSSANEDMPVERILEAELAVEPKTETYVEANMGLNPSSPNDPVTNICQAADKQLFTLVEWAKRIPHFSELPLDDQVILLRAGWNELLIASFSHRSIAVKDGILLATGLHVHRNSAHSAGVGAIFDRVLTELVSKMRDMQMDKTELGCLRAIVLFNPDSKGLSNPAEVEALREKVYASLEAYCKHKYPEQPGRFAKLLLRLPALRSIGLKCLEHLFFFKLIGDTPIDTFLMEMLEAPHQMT
# Bile acid receptor (Homo sapiens), sequence (Q96RI1 whole entry, looked up): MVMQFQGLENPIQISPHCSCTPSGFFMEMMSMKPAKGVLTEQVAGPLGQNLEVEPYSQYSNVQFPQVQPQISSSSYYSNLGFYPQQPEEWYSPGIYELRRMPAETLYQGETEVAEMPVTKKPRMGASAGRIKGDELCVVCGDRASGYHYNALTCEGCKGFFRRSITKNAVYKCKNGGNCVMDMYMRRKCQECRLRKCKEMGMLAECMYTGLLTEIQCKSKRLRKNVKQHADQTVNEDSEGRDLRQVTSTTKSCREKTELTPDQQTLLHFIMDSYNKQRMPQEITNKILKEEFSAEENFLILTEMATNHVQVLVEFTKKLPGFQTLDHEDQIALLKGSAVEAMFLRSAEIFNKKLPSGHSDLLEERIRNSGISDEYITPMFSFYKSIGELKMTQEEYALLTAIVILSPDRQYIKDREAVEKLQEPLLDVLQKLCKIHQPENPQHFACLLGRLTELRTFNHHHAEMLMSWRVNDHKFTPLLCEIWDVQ
Structure (SMILES),Potency [1],Potency [2],Potency [3],Potency [4],Potency [5],Potency [6],Potency [7],Potency [8],Potency [9],Potency [10],Potency [11],Potency [12],Potency [13],Potency [14],Potency [15],outcome [16],Potency [17],Potency [18],Potency [19]
Cc1cc2c(C(C)C)c(O)c(O)c(C=O)c2c(O)c1-c1c(C)cc2c(C(C)C)c(O)c(O)c(C=O)c2c1O,11.9 µM (active),18.8 µM (active),10.6 µM (active),16.8 µM (active),11.9 µM (active),9.52 µM (active),10.7 µM (active),26.6 µM (active),inactive,21.3 µM (active),inactive,,,,,,,,
CSc1c(Cl)c(Cl)c(Cl)c(Cl)c1Cl,inactive,,,inactive,,inactive,54.6 µM (active),inactive,,43.4 µM (active),inactive,inactive,inactive,inactive,inactive,,,,
CCC1(c2cnc[nH]2)Cc2ccccc2C1,inactive,,inactive,inactive,inactive,inactive,inactive,inactive,inactive,inactive,,,,inactive,inactive,inactive,inactive,,
CCCCCCCCCCCCCCNCCO,,inactive,inactive,inactive,inactive,inactive,23.9 µM (active),26.6 µM (active),inactive,,inactive,,inactive,inactive,,inactive,inactive,inactive,
CCc1cccc(C)c1,inactive,inactive,inactive,inactive,inactive,inactive,inactive,inactive,inactive,inactive,,inactive,inactive,inactive,,inactive,inactive,,inactive
COC(=O)NCCC[Si](OC)(OC)OC,,,inactive,inactive,49 µM (active),inactive,inactive,inactive,inactive,,inactive,,,inactive,54.5 µM (active),,,,
O=C1c2c(O)ccc(O)c2C(=O)c2c(NCCNCCO)ccc(NCCNCCO)c21,inactive,,,inactive,,,inactive,23.7 µM (active),,,,inactive,,,inactive,,,,26.6 µM (active)
C=C1C(C)(C)[C@@]2(Cl)C(Cl)[C@]1(Cl)C(Cl)(Cl)C2(Cl)Cl (stereo not given in full),inactive,,53.9 µM (active),,38.2 µM (active),,48.1 µM (active),67.3 µM (active),48.1 µM (active),19.1 µM (active),,,inactive,,47.7 µM (active),,,,
Clc1ccc(C(c2ccccc2Cl)C(Cl)Cl)cc1 (stereo not given),inactive,inactive,inactive,inactive,49 µM (active) and inactive,inactive,49 µM (active),inactive,43.6 µM (active) and 23.9 µM (active),34.7 µM (active) and 23.9 µM (active),,inactive,,,inactive,inactive,,,
Nc1ccc2cc3ccc(N)cc3nc2c1,inactive,,3.89 µM (active) and inactive,inactive,24.5 µM (active) and inactive,,inactive,26.6 µM (active),inactive,,,,,,inactive,,,,
CC=O,40.7 µM (active),,45.7 µM (active),64.5 µM (active),22.9 µM (active),57.5 µM (active),16.2 µM (active),63.9 µM (active),,14.4 µM (active),,,,,2.02 µM (active),,,,
CO[C@H]1C=CO[C@@]2(C)Oc3c(C)c(O)c4c(O)c(cc(O)c4c3C2=O)NC(=O)/C(C)=C\C=C/[C@H](C)[C@H](O)[C@@H](C)[C@@H](O)[C@@H](C)[C@H](OC(C)=O)[C@@H]1C,,,,inactive,inactive,inactive,inactive,inactive,49.3 µM (active),12.4 µM (active),inactive,,,inactive,43.6 µM (active),inactive,,,
SCCCCCCCCS,inactive,inactive,inactive,inactive,inactive,inactive,34.7 µM (active),inactive,inactive,inactive,inactive,inactive,inactive,inactive,,inactive,inactive,inactive,inactive
